# Assays:
# Test in all cases: growth inhibition (% activity, log2 RLU normalised to DMSO / staurosporine); higher = more growth inhibition
# Details in all cases: 33 µM
# DIPGX29 = tested on: DIPGX29 (H3.3 K27M diffuse intrinsic pontine glioma line)
# Summary of the method: (§1)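 For each approved drug, the growth-inhibition value is the replicate median of per-plate normalised CellTiter-Glo data. Luminescence was log2-transformed and expressed as % activity between solvent and positive control wells. Drugs were applied in triplicate at a single final concentration of about 33 μM for 7 days at 37 °C, 5% CO2 to pHGG cell lines and H9-derived neural stem cells.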
# DIPGX37 = tested on: DIPGX37 (H3.3 K27M diffuse intrinsic pontine glioma line)
# Summary of the method: as §1
# DIPGX7 = tested on: DIPGX7 (H3.3 K27M diffuse intrinsic pontine glioma line)
# Summary of the method: as §1
# DIPGX9 = tested on: DIPGX9 (diffuse intrinsic pontine glioma line)
# Summary of the method: as §1
# HGGX39 = tested on: HGGX39 (paediatric high-grade glioma line)
# Summary of the method: as §1
# HGGX6 = tested on: HGGX6 (H3.3 G34R paediatric high-grade glioma line)
# Summary of the method: as §1
# HNSC = tested on: HNSC
# Summary of the method: as §1
# SUDIPGIV = tested on: SUDIPGIV (diffuse intrinsic pontine glioma line)
# Summary of the method: as §1
# SUDIPGVI = tested on: SUDIPGVI (diffuse intrinsic pontine glioma line)
# Summary of the method: as §1
# SUDIPGXIII = tested on: SUDIPGXIII (diffuse intrinsic pontine glioma line)
# Summary of the method: as §1
Structure (SMILES),growth inhibition (DIPGX29) [%],growth inhibition (DIPGX37) [%],growth inhibition (DIPGX7) [%],growth inhibition (DIPGX9) [%],growth inhibition (HGGX39) [%],growth inhibition (HGGX6) [%],growth inhibition (HNSC) [%],growth inhibition (SUDIPGIV) [%],growth inhibition (SUDIPGVI) [%],growth inhibition (SUDIPGXIII) [%]
CCC(C)C1OC2(CCC1C)CC1CC(CC=C(C)C(OC3CC(OC)C(OC4CC(OC)C(O)C(C)O4)C(C)O3)C(C)C=CC=C3COC4C(O)C(C)=CC(C(=O)O1)C34O)O2 (stereo not given),3.13,0.396,1.82,2.33,3.17,15.6,27.4,0.217,3.51,47.6
CC(C(=O)O)c1ccc(-c2ccccc2)c(F)c1 (stereo not given),0.779,3.25,1.53,1.06,2.57,1.43,0.919,-4.24,2.75,-0.916
CCN(CC)CCCC(C)Nc1ccnc2cc(Cl)ccc12 (stereo not given),2.54,3.91,3.48,2.75,2.84,2.74,2.95,1.72,2.6,0.0881
C[C@@H]1C[C@H]2[C@@H]3C[C@H](F)C4=CC(=O)C=C[C@]4(C)[C@@]3(F)[C@@H](O)C[C@]2(C)[C@@]1(O)C(=O)CO,2.44,5.42,0.269,4.89,3.56,-0.761,5.26,-0.633,0.461,-1.67
CC(COc1ccccc1)N(CCCl)Cc1ccccc1 (stereo not given),-2.73,-0.547,0.876,-1.7,-4.31,-3.53,41.4,-2.44,-7.02,1.89
C[C@]12CCC(=O)C=C1[C@@H]1C[C@@H]1[C@H]1[C@@H]3[C@@H]4C[C@@H]4[C@@]4(CCC(=O)O4)[C@@]3(C)CC[C@@H]12,0.956,1.46,0.0985,0.611,2.45,2.65,0.782,0.914,2.83,0.882
CCC(=O)OCC(=O)[C@@]1(OC(=O)CC)[C@@H](C)C[C@H]2[C@@H]3CCC4=CC(=O)C=C[C@]4(C)[C@@]3(Cl)[C@@H](O)C[C@@]21C,2.67,-2.69,1.9,4.04,3.24,1.72,0.321,-1.55,-0.46,0.862
COC(=O)C1=C(C#N)NC(C)=C(C(=O)OC(C)C)C1c1cccc([N+](=O)[O-])c1 (stereo not given),-1.9,-0.628,-0.445,-1.03,-1.34,-3.12,5,-1.37,-1.47,1.7
CN(C)CC/C=C1/c2ccccc2COc2ccc(CC(=O)O)cc21,1.93,3.18,2.2,2.77,2.27,2.49,-0.124,-0.355,2.4,0.825
NS(=O)(=O)c1cc(Cl)c(Cl)c(S(N)(=O)=O)c1,-2.92,-0.619,1.34,-2.39,-1.33,-5.6,21.2,-2.27,-8.85,2.33
O=C(Nc1ccccc1)c1ccccc1O,-0.176,2.96,0.467,-0.488,3.96,0.186,1.7,5.1,-0.592,1.74
O=c1[nH]c(=O)n([C@H]2C[C@H](O)[C@@H](CO)O2)cc1I,0.0722,-1.6,-3.14,-0.0918,-2.1,-0.2,17.9,-1.37,-0.112,0.635
Cc1cccc(N(C)C(=S)Oc2ccc3ccccc3c2)c1,-3.14,-1.11,-2.16,-2.01,-1.4,-3.78,-3.49,-3.02,-3.26,0.248
COc1cc2nccc(Oc3ccc(NC(=O)C4(C(=O)Nc5ccc(F)cc5)CC4)cc3)c2cc1OC,2.36,6.14,9.24,6.67,4.78,17.7,42,0.288,5.98,2
CCCc1nc(C(C)(C)O)c(C(=O)OCc2oc(=O)oc2C)n1Cc1ccc(-c2ccccc2-c2nnn[nH]2)cc1,-1,0.0168,-0.622,0.493,-1.5,-3.62,12.4,-1.28,-2.12,-2.02
CC(O)(P(=O)(O)O)P(=O)(O)O,-0.191,1.06,-0.11,-0.168,-1.7,1.43,-0.64,-0.506,1.73,0.673
CCCCc1oc2ccccc2c1C(=O)c1cc(I)c(OCCN(CC)CC)c(I)c1,11.5,3.87,16.3,3.8,8.92,12.4,34.9,6.94,3.07,7.05
c1ccc(-c2ccc(C(c3ccccc3)n3ccnc3)cc2)cc1 (stereo not given),3.65,2.9,5.02,5.27,9.63,5.19,11.5,13.7,2.63,-0.141
O=C(N[C@H](CO)[C@H](O)c1ccc([N+](=O)[O-])cc1)C(Cl)Cl,-0.766,2.12,-0.167,-0.0638,1.67,-1.13,3.64,-0.734,0.976,-0.883
CCC(=O)OCC(=O)[C@@]1(OC(=O)CC)[C@@H](C)C[C@H]2[C@@H]3CCC4=CC(=O)C=C[C@]4(C)[C@@]3(F)[C@@H](O)C[C@@]21C,0.0157,2.23,0.0573,4.05,3.08,1.77,-4.87,-0.108,0.781,1.98
COc1ccc2cc1Oc1ccc(cc1)C[C@H]1c3c(cc4c(c3Oc3cc5c(cc3OC)CCN(C)[C@@H]5C2)OCO4)CCN1C,1.78,2.93,1.55,1.36,3.95,0.797,3.27,-0.21,3.68,1.63
